In PubChem BioAssay:
Measured potencies and affinities stand elsewhere. Activity calls are given as the source filed them.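 Rule for the calls, unless noted: active = a fitted half-maximal concentration no higher than twice the top valid tested dose, with signal falling as cells die; inconclusive = flat curve between -70% and -30%, or poor fit; inactive = the rest, including signal rising instead of falling.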

Key:
[1] = C. neoformans lysis by adenylate kinase leakage – AK release luminescence, cherry-picks, dose response (AID 687000;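 active = fitted dose curve reaches 40% lysis signal rise at or below the highest valid concentration tested for that sample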;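 note: luminescent detection of adenylate kinase leaking from lysed yeast; 0% = median neutral control signal and 100% = double that signal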)
[2] = viability loss in HepG2 hepatoma cells – cell-based, cherry-picks, set 2, cytotoxicity control, dose response (AID 687002;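 active = a dose-response fit showing signal loss, with half-maximal concentration no higher than twice the top tested dose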)
[3] = viability loss in HeLa cells – cell-based, ATP luminescence, cherry-pick samples, cytotoxicity control, dose response (AID 687004);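 note: 0% = neutral control median and -100% = staurosporine 10 µM control median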

Measured: activity change, negative = cytotoxicity

CCN1C(=S)N[C@@H](c2cccc(F)c2)C(C(=O)OC)=C1C
inactive: all assays above

Cc1cc(C)c(NC(=O)CN2CCN3CCCC3C2)c(C)c1 (stereo not given)
inactive: all assays above

COc1ccc(NC(=O)CN2CCN(S(=O)(=O)c3ccc(C(C)C)cc3)CC2)cc1OC
inactive: all assays above

COc1ccc(NC(=O)CSc2ncnc3c2cnn3Cc2ccccc2)cc1
inactive: all assays above

CC(NC(=O)COc1ccccc1Cl)c1ccccc1 (stereo not given)
inactive: all assays above

N#C[C@H]1[C@@H](c2ccccc2)[C@@H](CO)N1C(=O)Cc1ccccc1
inactive: all assays above

O=C(CN1CCOCC1)N[C@@H]1CC[C@@H](CCNC(=O)C2CCC2)O[C@@H]1CO
inactive: all assays above

CCC(=O)N1CCC1(C)C(=O)Nc1ccc(C)c(C)c1 (stereo not given)
inactive: all assays above

CNC[C@@H]1Oc2c(NS(=O)(=O)c3ccc(Cl)cc3)cccc2C(=O)N([C@H](C)CO)C[C@H]1C
inactive: all assays above

COc1ccc(C2CC(c3cccs3)=NN2C(=O)c2ccco2)cc1OC (stereo not given)
inactive: all assays above

O=C(C[C@H]1CC[C@H]2[C@@H](COC[C@H](O)CN2Cc2cc(F)cc(F)c2)O1)Nc1nccs1
inactive: all assays above

CCN(CC)C(=O)CSc1ncnc2c1cnn2-c1ccccc1
inactive: all assays above

C[C@@H]1CN([C@@H](C)CO)S(=O)(=O)c2ccc(C3=CCCC3)cc2O[C@@H]1CN(C)Cc1ccccc1F
inactive: all assays above

Cc1c(C(=O)NC(=S)Nc2ccc(N3CCOCC3)cc2)cccc1[N+](=O)[O-]
inactive: all assays above

CO[C@@H]1CN(C)C(=O)c2ccc(NS(=O)(=O)c3ccc(Oc4ccccc4)cc3)cc2OC[C@H](C)NC[C@H]1C
inactive: all assays above

COc1ccccc1NC(=O)c1cn(C)c(=O)c2cc(OC)c(OC)cc12
inactive: all assays above

CCOC(=O)CNC(=O)CSc1ncnc2c1cnn2-c1ccccc1
inactive: all assays above

Cc1cccc(C)c1NC(=O)CN(C)C(=O)CC1CC2CCC1C2 (stereo not given)
inactive: all assays above

CCNC(=O)CN(c1ccc(Cl)cc1)S(=O)(=O)c1ccccc1
inactive: all assays above

O=C(C[C@@H]1C=C[C@@H](NC(=O)Nc2cc(F)ccc2F)[C@H](CO)O1)NCCCN1CCOCC1
inactive: all assays above

Cc1ccc(/C=C2\SC(=S)N(NS(=O)(=O)c3ccc(C)cc3)C2=O)cc1
inactive: all assays above

CC(C)NC(=O)N(C)C[C@H]1Oc2c(NS(=O)(=O)c3ccc(Cl)cc3)cccc2C(=O)N([C@@H](C)CO)C[C@@H]1C
inactive: all assays above

O=C(CN(c1ccccc1)S(=O)(=O)c1ccccc1)Nc1ccc(F)cc1
inactive: all assays above

O=C(c1ccco1)N1N=C(c2cccs2)CC1c1cc([N+](=O)[O-])ccc1O (stereo not given)
inactive: all assays above

Cc1cc(C(=O)Nc2cccc3c2O[C@@H](CN(C)S(=O)(=O)c2ccccc2)[C@@H](C)CN([C@@H](C)CO)C3=O)n(C)n1
inactive: all assays above

CC(C)(C)SCCNC(=O)CN(c1ccccc1)S(=O)(=O)c1ccccc1
inactive: all assays above

CN1c2ccc(-c3ccc(F)cc3)cc2[C@H]2[C@H](CCN2S(=O)(=O)c2cccc(F)c2)[C@H]1CO
inactive: [1] | [2] | [3] 7.29% [at 6 µM]

O=C(CSc1nc(CCC2CCCC2)nc2ccccc12)NCc1ccc2c(c1)OCO2
inactive: all assays above

CC(=O)c1ccc(OCC(=O)NCc2ccc(F)cc2)cc1
inactive: all assays above

Cc1ccccc1-n1ncc2c(SCC(=O)N3c4ccccc4CC3C)ncnc21 (stereo not given)
inactive: all assays above

C[C@H]1CN([C@@H](C)CO)C(=O)c2cc(-c3ccccc3)cnc2O[C@@H]1CN(C)C(=O)c1ccccn1
inactive: all assays above

CC12CC3CC(C)(C1)CC(C(=O)NC(=S)N1CCCCC1)(C3)C2
inactive: all assays above

C[C@H](CO)N1C[C@H](C)[C@H](CN(C)C(=O)NC2CCCCC2)OCCCC[C@H](C)Oc2ccc(NS(=O)(=O)c3cn(C)cn3)cc2C1=O
inactive: all assays above

Cc1cccc(OCC(=O)NCc2ccc(F)cc2)c1
inactive: all assays above

Cc1cc(C)c(NC(=O)CN(C2CCCCC2)C2CCCCC2)c(C)c1
inactive: all assays above

C[C@@H]1CN([C@H](C)CO)C(=O)c2ccccc2-c2ccccc2CO[C@H]1CN(C)S(=O)(=O)c1cccc(C#N)c1
inactive: all assays above

CCc1ccc(C(=O)NC(=S)Nc2ccccc2N2CCOCC2)cc1
inactive: all assays above

C/C=C/c1ccc([C@@H]2[C@@H](C#N)N(S(=O)(=O)c3cccc(F)c3)[C@@H]2CO)cc1
inactive: all assays above

Cc1cccc(OCC(=O)NCc2ccccc2)c1
inactive: all assays above

Cc1ccc(C(=O)NC(=S)Nc2cccc(NC(=O)c3ccccc3)c2)cc1[N+](=O)[O-]
inactive: all assays above

CN1c2ccc(-c3ccc(F)cc3)cc2[C@@H]2[C@@H](CCN2C(=O)C2CCOCC2)[C@@H]1CO
inactive: all assays above

O=C(c1ccco1)N1N=C(c2cccs2)CC1c1ccc(F)cc1 (stereo not given)
inactive: all assays above

CCc1ccc(NC(=O)[C@H](C)NC(=O)C2CCN(C(=O)[C@@H](N)C(C)C)CC2)cc1
inactive: all assays above

COCCN1C(=O)CCC1(C)C(=O)Nc1c(C)cccc1C (stereo not given)
inactive: all assays above

CCOC(=O)CNC(=O)CSc1ncnc2c1cnn2-c1ccc(C)cc1
inactive: all assays above

CCCNC(=O)C[C@H]1CC[C@H]2[C@@H](COC[C@@H](O)CN2S(=O)(=O)c2ccc(Oc3ccccc3)cc2)O1
inactive: all assays above

CCC(=O)N1[C@H](CO)[C@@H](c2ccc(-c3cccnc3)cc2)[C@@H]1CN(C)C(C)=O
inactive: all assays above

Cc1cccc(-c2ccc([C@@H]3[C@@H](CO)N4CCCCN(S(=O)(=O)c5ccccc5C)C[C@@H]34)cc2)c1
inactive: all assays above

C[C@H]1CN([C@@H](C)CO)C(=O)CCCn2cc(nn2)CO[C@@H]1CN(C)Cc1ccc(C(F)(F)F)cc1
inactive: all assays above

Cc1ccc(C2CCN(C(=S)NC3CCCCC3)C2)cc1 (stereo not given)
inactive: all assays above

CCCC(=O)Nc1ccc2c(c1)OC[C@@H](C)N(Cc1ccccn1)C[C@@H](C)[C@H](OC)CN(C)C2=O
inactive: all assays above

O=C(c1ccco1)N1N=C(c2cccs2)CC1c1ccco1 (stereo not given)
inactive: all assays above

Cc1ccc(CSc2ncnc3c2cnn3-c2ccccc2)cc1
inactive: all assays above

CCC(C)(C(=O)Nc1ccccc1C)N(C(=O)CNC(C)=O)c1ccccc1C (stereo not given)
inactive: all assays above

Cc1ccc(NC(=O)C(=O)NCCCN2CCCC2=O)c(C)c1
inactive: all assays above

Fc1ccccc1CNC(=S)NCc1ccc(Cl)cc1
inactive: all assays above

Cc1ccc(S(=O)(=O)N(C)C[C@H]2Oc3c(cccc3N(C)C)C(=O)N([C@@H](C)CO)C[C@H]2C)cc1
inactive: all assays above

O=C(COc1ccccc1)NCc1ccccc1
inactive: all assays above

Cc1ccc(C2CC(c3cccs3)=NN2C(=O)c2ccc(Br)o2)cc1 (stereo not given)
inactive: all assays above

Cc1c(Cl)cccc1NC(=O)C1NC(=O)CC1c1ccccc1 (stereo not given)
inactive: all assays above
